Reference: a collection of fitness landscapes (doi:10.1016/j.celrep.2020.107928)
Over roughly 81,000 sequences, “one-hybrid fitness for binding parS DNA” has its median near -0.17; the highest 2% begin near 0.51. The sample holds the highest values, similar sequences and a random draw of the others, so the mix is not that of the screen.

B1: Caulobacter ParB omega fusion; a variant is named by its letters at X, in order, B8GW30 (parent)
chain: MESVVVGEPGMSEGRRGLGRGLSALLGEVDAAPAQAPGEQLGGSREAPIEILQRNPDQPRRTFREEDLEDLSNSIREKGVLQPILVRPSPDTAGEYQIVAGERAWRAAQRAGLKTVPIMVRELDDLAVLEIGIIENVQRADLNVLEEALSYKVLMEKFERTQENIAQTIGKSXSHVANXMRLLXLPDEVQSYLVSGELTAXHARAIAAAADPVALAKQIIEGGLSVRETEALARKAPNLSAGKSKGGRPPRVKDTDTQALESDLSSVLGLDVSIDHRGSTGTLTITYATLEQLDDLCNRLTRGI

Variants of: B1
Test: one-hybrid fitness for binding parS DNA (scaled: cognate 1, non-cognate 0); higher = stronger binding
Settings: with parS DNA site
How it was run: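 In E. coli USO, a HIS3 reporter with its site placed 19 bp from the promoter was used to select Caulobacter ParB variants randomised at four specificity codons. Growth lasted 48 hours at 37°C on histidine-free M9 containing 0.1 mM IPTG and 5 mM 3-AT. Fitness was taken as the log change in variant-to-wild-type read ratio from Illumina sequencing of pre- and post-selection plasmids, rescaled between the non-cognate and cognate sites.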

Row | Variant | one-hybrid fitness for binding parS DNA
1 | RIVH | ≤ 0.2
2 | RIVT | 0.788
3 | RIKF | 0.303
4 | RAAC | 0.98
5 | RAFC | 0.925
6 | RAAY | 0.478
7 | RAFM | 0.331
8 | RAAR | ≤ 0.2
9 | RAFF | 0.249
10 | SIFS | ≤ 0.2
11 | QSTM | ≤ 0.2
12 | HPTI | ≤ 0.2
13 | RRPA | 0.574
14 | RCPA | 0.432
15 | RPPA | ≤ 0.2
16 | NRIA | ≤ 0.2
17 | RRIA | 0.828
18 | NRNI | ≤ 0.2
19 | YNMN | ≤ 0.2
20 | KQFG | ≤ 0.2
21 | NYTR | ≤ 0.2
22 | EPTE | ≤ 0.2
23 | PWQI | ≤ 0.2
24 | FKHA | ≤ 0.2
25 | NRKT | ≤ 0.2

Row | Variant | one-hybrid fitness for binding parS DNA
26 | RRKE | ≤ 0.2
27 | RRVK | ≤ 0.2
28 | RRVF | ≤ 0.2
29 | RRKT | 0.59
30 | RRVT | 0.607
31 | VTCL | ≤ 0.2
32 | GDYG | ≤ 0.2
33 | HEET | ≤ 0.2
34 | ALQS | ≤ 0.2
35 | RETT | ≤ 0.2
36 | RATT | 0.915
37 | RPTT | ≤ 0.2
38 | RATQ | ≤ 0.2
39 | RITM | 0.319
40 | RITF | 0.254
41 | RITT | 0.931
42 | RHTQ | ≤ 0.2
43 | RHTT | 0.868
44 | RHTR | ≤ 0.2
45 | RATK | ≤ 0.2
46 | RCTT | 0.949
47 | VVST | ≤ 0.2
48 | HWNY | ≤ 0.2
49 | MEIG | ≤ 0.2
50 | RMTL | ≤ 0.2

Row | Variant | one-hybrid fitness for binding parS DNA
51 | RRTY | 0.398
52 | RTTD | ≤ 0.2
53 | RRTT | 0.565
54 | RLTT | 0.956
55 | RTTT | 0.917
56 | RTTF | 0.253
57 | RLTY | 0.48
58 | RLTR | ≤ 0.2
59 | RMTT | 0.945
60 | RMTY | 0.497
61 | RRTF | ≤ 0.2
62 | VTRD | ≤ 0.2
63 | SSGG | ≤ 0.2
64 | QKKR | ≤ 0.2
65 | CTAV | ≤ 0.2
66 | PDQD | ≤ 0.2
67 | DVDG | ≤ 0.2
68 | RFTT | 0.836
69 | DFTT | ≤ 0.2
70 | RSTT | 0.895
71 | RKTF | ≤ 0.2
72 | RKTT | 0.754
73 | RDTT | ≤ 0.2
74 | RSTR | ≤ 0.2
75 | RKTY | 0.353

Row | Variant | one-hybrid fitness for binding parS DNA
76 | RFTD | ≤ 0.2
77 | CALF | ≤ 0.2
78 | HDLT | ≤ 0.2
79 | WILE | ≤ 0.2
80 | CTPG | ≤ 0.2
81 | CPIR | ≤ 0.2
82 | QLLW | ≤ 0.2
83 | TAMD | ≤ 0.2
84 | VFPY | ≤ 0.2
85 | RKKC | 0.694
86 | RKKQ | ≤ 0.2
87 | RKVQ | ≤ 0.2
88 | RKVC | 0.868
89 | RKVP | ≤ 0.2
90 | RKKR | ≤ 0.2
91 | WLFR | ≤ 0.2
92 | ESLF | ≤ 0.2
93 | DFNL | ≤ 0.2
94 | RNAN | 0.301
95 | RNAC | 0.754
96 | RNFQ | ≤ 0.2
97 | RNFC | 0.627
98 | RNAP | ≤ 0.2
99 | RNFM | ≤ 0.2
